Assay outcomes: PubChem BioAssay, National Center for Advancing Translational Sciences (NCATS)
In the library only some 9.4% were active in any assay of this set; here they are far more common.
NPC1 promoter act: activates the NPC1 promoter; Huh7 NPC1 promoter luciferase reporter, 24 h; Potency, µM (series often up to 9.22 µM), without a hit: at the highest dose activation, usual class: activators; hit rate 2.4% among 320,000; further: % of control where 0% means no effect; nearly all actives have a fitted effect of over 60% in size
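Cells: Huh7 expressing luciferase under the NPC1 promoter, 1500/well. Seeded 2 h, compound added, incubated 24 h at 37 °C. Luciferase reagent, 10 min ambient, then luminescence.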
SMN2 splice up: enhancers of SMN2 splice variant expression. AID 1458. hit rate 2.8% among 210,000. Potency, µM (highest dose often 46.1 µM), inactives show at the highest dose activity change, positive = activation, usual class: activators. HEK293 SMN2-luciferase splicing reporter, luminescence, 30-36 h; further: % of control where 0% means no effect; nearly all actives have a fitted effect of over 55% in size
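HEK293 cells carry an SMN2 […]–luciferase reporter in which exon 7 inclusion puts luciferase in frame. Cells were plated 10-12 h before compound addition, then incubated 30-36 h at 37C. ONE-Glo luminescence was read; sodium butyrate at 4.5 mM final served as control.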
FLuc counter: counter-screen for miR-21 project: firefly luciferase inhibitors or activators. P08659. purified FLuc, Km substrates, luminescence inhibition. Potency, µM (series often up to 57.5 µM), inactives show top-dose activity change, negative = inhibition, actives largely listed as inhibitors. hit rate 6.9% among 360,000. AID 588342;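 further: plate controls were vehicle for no effect and reference inhibitor for full effect; nearly all actives have a fitted effect of over 55% in size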
Target sequence (P08659 whole entry, looked up): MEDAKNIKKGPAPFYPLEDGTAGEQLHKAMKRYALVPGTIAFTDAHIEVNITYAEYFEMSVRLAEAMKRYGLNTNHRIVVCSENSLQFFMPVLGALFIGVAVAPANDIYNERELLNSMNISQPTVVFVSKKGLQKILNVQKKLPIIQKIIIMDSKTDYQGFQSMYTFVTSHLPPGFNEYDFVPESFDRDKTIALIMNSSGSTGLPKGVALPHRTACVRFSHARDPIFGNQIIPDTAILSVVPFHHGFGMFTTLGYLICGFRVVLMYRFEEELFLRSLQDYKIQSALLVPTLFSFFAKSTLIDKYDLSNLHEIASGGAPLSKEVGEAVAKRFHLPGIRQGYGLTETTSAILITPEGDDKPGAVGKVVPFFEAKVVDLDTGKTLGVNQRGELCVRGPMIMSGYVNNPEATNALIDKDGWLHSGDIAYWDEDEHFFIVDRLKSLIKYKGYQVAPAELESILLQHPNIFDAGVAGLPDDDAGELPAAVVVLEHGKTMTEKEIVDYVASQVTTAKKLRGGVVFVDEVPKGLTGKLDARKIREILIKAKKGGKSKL
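Purified P. pyralis luciferase, 10 nM final, with Km-level 10 uM D-luciferin and 10 uM ATP in 50 mM Tris acetate pH 7.5, 10 mM Mg acetate, 0.01% Tween-20, 0.05% BSA; 6-point qHTS titration about 60 µM downward; luminescence read.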
ELG1 genotox: genotoxicity induction in ELG1-luciferase HEK293T cells; HEK293T ELG1-luciferase reporter, luminescence, 16 h; Potency, µM (series often up to 46 µM), for inactives: at the highest dose activity change, positive = activation, hits mostly activators; hit rate 1.3% among 330,000; AID 504466; further: % of control where 0% means no effect; nearly all actives have a fitted effect of over 60% in size
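Reporter readout depends on ELG1 protein level, which increases with genetic stress. After 16 hr compound exposure at 37 °C, luciferase activity was quantified using ONE-Glo.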
ELG1 DNA repair: ELG1-dependent DNA repair inhibition. HEK293T ELG1-luciferase reporter, luminescence, 16 h; DNA damage induced by 5-fluorouridine. hit rate 2.3% among 330,000. Potency, µM (series often up to 46.1 µM), inactives show top-dose activity change, negative = inhibition, most hits filed as inhibitors; further: on the % scale 0 is the no-effect control and ±100 the full control effect; nearly all actives have a fitted effect of over 55% in size
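In this reporter screen, reduction of luminescence relative to DMSO vehicle indicated activity. Compounds and 5-fluorouridine were added together to 2,000 cells per well, incubated for 16 hr at 37 °C, then developed with ONE-Glo.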
Rab9 promoter act: activators of Rab9 promoter. Huh7 Rab9 promoter-luciferase reporter, luminescence, 24 h. Potency, µM (top dose mostly 9.22 µM), inactives show at the highest dose activation, negative = inhibition, actives largely listed as activators. hit rate 2.8% among 320,000. AID 485297; further: % of control where 0% means no effect; nearly all actives have a fitted effect of over 60% in size
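Cells were plated at 1500 per well in reduced-serum medium with 10% FBS and left 2 h. Compound in DMSO was then added for 24 h at 37 °C. Reporter signal was read by luminescence after 10 min with luciferase detection reagent.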
Starred values were filed as active, the others as inactive; [ ] = another dose, or the depositor's remark. The call rests on the fitted dose curve; in most records, active means well fitted curve in the direction sought with a large enough effect; inconclusive means small, poorly fitted or top-dose-only effect, or another doubt; inactive means no such curve, though single readings can be large; an effect the other way counts as inactive or inconclusive. Potency means the concentration at half of the fitted maximal effect.

How did CC(=O)c1cccc(NC(=O)N2CCC(c3ccc(C)cc3)C2)c1 (centres undefined) do in these assays?
NPC1 promoter act: inconclusive; FLuc counter: 16.9µM*; ELG1 genotox: 2.6%; ELG1 DNA repair: -3.6%; Rab9 promoter act: 14.6%

What do the screens show for `COC(OC)c1ccnc(-c2ccc(OC(=O)c3ccccc3)cc2)n1`?
NPC1 promoter act: 3.0%; SMN2 splice up: -1.2%; FLuc counter: 16.9µM*; ELG1 genotox: 12.4%; ELG1 DNA repair: -0.3%; Rab9 promoter act: -2.4%

What do the screens show for `O=C(CSc1n[nH]c(-c2ccc(F)cc2)n1)N1CCN(c2ccc(F)cc2)CC1`?
FLuc counter: -4.1%

What do the screens show for `c1ccc2sc(NC3=NCN(Cc4ccc5c(c4)OCO5)CN3)nc2c1`?
NPC1 promoter act: 0.2%; SMN2 splice up: 1.3%; FLuc counter: 2.9%; ELG1 genotox: -0.1%; ELG1 DNA repair: -3.8%; Rab9 promoter act: -0.8%

Results for Cc1cc(C(=O)NNC(=O)c2ccc(Cl)cc2)c2ccccc2n1 ?
NPC1 promoter act: -8.4%; FLuc counter: -29.7%; ELG1 genotox: 3.8%; ELG1 DNA repair: -13.2%; Rab9 promoter act: -2.3%

Results for Clc1ccc2nc(N3CCN(c4ccccc4)CC3)sc2c1 ?
NPC1 promoter act: 1.41µM*; SMN2 splice up: 3.16µM*; FLuc counter: 0.601µM*; ELG1 genotox: inconclusive; ELG1 DNA repair: inconclusive; Rab9 promoter act: 0.891µM*

How did CCc1cccc(C)c1NC(=O)C(CC)n1ncn2c(cc3cc(C)ccc32)c1=O (centres undefined) do in these assays?
SMN2 splice up: -8.1%; FLuc counter: -1.6%

How did CC(C)(C)OC(=O)C[C@@H]1C/C=C\C[C@@H](CC(=O)N(CCO)Cc2ccccc2)C(=O)N[C@H](Cc2c[nH]c3ccccc23)COC1=O do in these assays?
ELG1 genotox: -7.5%; ELG1 DNA repair: inconclusive

How did CC(C)Oc1ccc(C(=O)N(Cc2ccc(N(C)C)cc2)Cc2ccco2)cc1 do in these assays?
SMN2 splice up: -8.7%; FLuc counter: inconclusive

Results for CCc1ccc(C(=O)COC(=O)c2cc([N+](=O)[O-])ccc2NCCO)cc1 ?
NPC1 promoter act: 14.8%; SMN2 splice up: -17.3%; FLuc counter: inconclusive; ELG1 genotox: 0.2%; ELG1 DNA repair: 14.6µM*; Rab9 promoter act: -0.1%

How did Cc1ccc(O)c(N=CC2=C(O)c3ccccc3C2=O)c1 do in these assays?
NPC1 promoter act: inconclusive; SMN2 splice up: 25.1%; FLuc counter: 6.75µM*; ELG1 genotox: inconclusive; ELG1 DNA repair: inconclusive; Rab9 promoter act: inconclusive

How did CCOC(=O)N1CCN(C(=O)c2oc3ccc(S(=O)(=O)N4CC(C)CC(C)C4)cc3c2C)CC1 (centres undefined) do in these assays?
NPC1 promoter act: -11.3%; SMN2 splice up: -68.2%; FLuc counter: 0.7%; ELG1 genotox: -5.0%; ELG1 DNA repair: inconclusive; Rab9 promoter act: -11.7%

What do the screens show for `CCOCCCNC(=O)c1cc2c(s1)-c1ccccc1SC2`?
NPC1 promoter act: 1.2%; FLuc counter: 16.9µM*; ELG1 genotox: 2.2%; ELG1 DNA repair: 14.1%; Rab9 promoter act: 4.9%

Results for CCOC(=O)c1cnn(-c2cc(C)c3ccccc3n2)c1N ?
NPC1 promoter act: inconclusive; SMN2 splice up: 0.5%; FLuc counter: 8.49µM*; ELG1 genotox: 7.0%; ELG1 DNA repair: 23.3%; Rab9 promoter act: -30.8%

What do the screens show for `Nc1c(C(=O)N2CCCC2)sc2nc(-c3ccccc3)ccc12`?
NPC1 promoter act: 2µM*; FLuc counter: 4.78µM*; ELG1 genotox: inconclusive; ELG1 DNA repair: inconclusive; Rab9 promoter act: 1.58µM*

What do the screens show for `COc1ccc(N2C(=O)c3ccccc3C2=O)cc1`?
NPC1 promoter act: -0.1%; SMN2 splice up: 11.0%; FLuc counter: inconclusive; ELG1 genotox: 5.4%; ELG1 DNA repair: 12.7%; Rab9 promoter act: -0.4%

What do the screens show for `O=C(Nc1cccc(S(=O)(=O)N2CCCCCC2)c1)c1ccc2ccccc2n1`?
NPC1 promoter act: 11.6%; SMN2 splice up: 8.6%; FLuc counter: inconclusive; ELG1 genotox: -0.5%; ELG1 DNA repair: 5.9%; Rab9 promoter act: 15.9%

Results for CCOc1ccc(CCNc2ncnc3onc(C)c23)cc1OCC ?
FLuc counter: -3.1%

How did O=C(Nc1cccc(S(=O)(=O)N2CCOCC2)c1)c1cc2c(s1)CCC2 do in these assays?
NPC1 promoter act: 8.6%; SMN2 splice up: -27.3%; FLuc counter: 15.1µM*; ELG1 genotox: -6.5%; ELG1 DNA repair: inconclusive; Rab9 promoter act: 6.9%

Results for Cc1ccc(CNC(=O)Cc2c(C)c3c(cc(C)c4c(C)coc43)oc2=O)cc1 ?
SMN2 splice up: 4.6%; FLuc counter: -7.2%

How did COc1ccc2ccccc2c1/C=N/NC(=O)c1ccc(C)nc1 do in these assays?
NPC1 promoter act: 1.7%; FLuc counter: 21.3µM*; ELG1 genotox: 0.5%; ELG1 DNA repair: -6.8%; Rab9 promoter act: 3.7%

Results for CCOc1ccccc1CNC(=O)CCn1c(=O)c2cccn2c2ccc(F)cc21 ?
FLuc counter: 1.5%

Results for N#CCCn1cc(/C=N/O)c(-c2ccccc2)n1 ?
NPC1 promoter act: 3.5%; SMN2 splice up: -23.0%; FLuc counter: -1.2%; ELG1 genotox: 1.1%; ELG1 DNA repair: 23.1µM*; Rab9 promoter act: inconclusive

Results for CC(C)(C)C(=O)Nc1c(C(=O)N2CCN(c3ccc(F)cc3)CC2)oc2ccccc12 ?
FLuc counter: 0.6%

Results for CCOC(=O)c1nc(N2CCN(c3ccc(F)cc3)CC2)c2c(C)noc2n1 ?
FLuc counter: -6.5%

How did Cc1nnc(SCC(=O)NC(=O)Nc2ccc3c(c2)OCCO3)n1N do in these assays?
NPC1 promoter act: inconclusive; FLuc counter: 16.9µM*; ELG1 genotox: 2.8%; ELG1 DNA repair: inconclusive; Rab9 promoter act: 1.78µM*

What do the screens show for `COc1ccccc1C/C(N)=N/OC(=O)c1ccc(C)c([N+](=O)[O-])c1`?
NPC1 promoter act: 5.3%; SMN2 splice up: -6.2%; FLuc counter: -2.0%; ELG1 genotox: 0.0%; ELG1 DNA repair: 11.4%; Rab9 promoter act: 6.0%

What do the screens show for `Nc1nc(N)nc(-c2ccc(Cl)c(Cl)c2)n1`?
NPC1 promoter act: 2µM*; FLuc counter: 4.78µM*; ELG1 genotox: 6.8%; ELG1 DNA repair: -27.4%; Rab9 promoter act: inconclusive

What do the screens show for `CN(c1ccccc1)S(=O)(=O)c1cccc(NC(=O)C2=NN(c3ccccc3)C(=O)CC2)c1`?
ELG1 genotox: 1.0%; ELG1 DNA repair: 7.3µM*
